Data on 5 molecules can be found in PubChem BioAssay.

The structures appear in SMILES notation. The source made the active and inactive calls.

One test concerns the target Albumin (Bos taurus) (UniProt P02769). The experiment in a line: compounds binding labelled BSA control protein – biochemical, small-molecule microarray, Alexa647 label, 635/667 nm fluorescence, artefact control for SMM control protein annotation, profiling panel (AID 1118).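 Also: score merges 667 nm emission intensity and signal-to-noise per printed compound spot.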 The settings on record: BSA-A647 binding, fluorescence 635 nm, higher = more signal.
The nature of test [1]: probe aXIP binding to arrayed compounds – biochemical, NeuroSMM set, 635/667 nm fluorescence, primary screen (AID 1119).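 Also: probe is the protein aXip251-270 applied at 1 µg/mL to compound-printed slides; binding of probe to printed compounds measured as 667 nm fluorescence plus signal to noise.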 The note with it: small-molecule microarray, higher = more signal, called active from +8 up or from −8 down.
Test [2] is described as follows: probe aNOTCH3 binding on compound microarray – biochemical, small-molecule microarray, 635/667 nm fluorescence, primary screen (AID 1120).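 Also: probe is a biotin-tagged antibody raised against NOTCH3 rather than NOTCH3 protein; score merges spot fluorescence near 667 nm with spot signal to noise.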 The settings on record: higher = more signal.
A short description of test [3]: probe aNOTCH2 binding on compound microarray – biochemical, small-molecule microarray, 635/667 nm fluorescence, primary screen (AID 1121).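 Also: score merges feature fluorescence read at 667 nm with its signal to noise.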 The settings on record: higher = more signal.
The target in test [4] is Carbonic anhydrase 2 (Homo sapiens) (UniProt P00918). The experiment in a line: compounds binding carbonic anhydrase 2 – biochemical, small-molecule microarray, Alexa647-labelled CAII, profiling panel (AID 1122). The settings on record: CAII-A647 binding fluorescence, higher = more signal.
Test [5] in a line: COS7 lysate on small-molecule microarray, probe aHis, 635 nm (AID 1123).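 Also: z-score combines 667nm fluorescence intensity with signal-to-noise per printed compound spot.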 The settings on record: COS7 cell lysate, fluorescence, higher = more signal.
The nature of test [6]: probe aLAP1 signal on lysate-treated microarray – cell lysate, small-molecule microarray, COS7 lysate, primary screen (AID 1124).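 Also: lysate comes from COS7 cells expressing LAP1 and is applied at 0.3 µg/mL; score merges spot fluorescence near 667 nm with signal-to-noise over triplicate slides.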 The note with it: probe aLAP1, fluorescence, higher = more signal.
In another test the test system is Sam68 (KHDRBS1). Briefly: compounds binding KHDRBS1 protein – biochemical, small-molecule microarray, 635 nm fluorescence, primary screen (AID 1125).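 Also: score merges 667 nm channel intensity with signal to noise over triplicate slides.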 The note with it: higher = more signal.
The subject of test [7] is Chordin-like protein 2 (CHRDL2). The experiment in a line: compounds binding chordin-like 2 – biochemical, small-molecule microarray, 635 nm fluorescence, primary screen (AID 1126).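 Also: printed compound slides probed with Chrdl2 protein at 4 µg/mL for 1 h at 4 C; score merges 667 nm emission intensity with signal to noise over three replicate slides.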 The settings on record: fluorescence 635 nm, higher = more signal.
The target of test [8] is Concanavalin-A (Canavalia ensiformis) (UniProt P02866). Briefly: compounds binding concanavalin A lectin – biochemical, small-molecule microarray, Alexa647 label, 635 nm, artefact control for SMM control protein annotation, primary screen (AID 1127).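 Also: z combines 667 nm emission intensity with signal-to-noise across three replicate slides.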 The settings on record: ConA-A647 binding fluorescence, higher = more signal.
Concanavalin-A (Canavalia ensiformis), sequence (P02866 whole entry, looked up): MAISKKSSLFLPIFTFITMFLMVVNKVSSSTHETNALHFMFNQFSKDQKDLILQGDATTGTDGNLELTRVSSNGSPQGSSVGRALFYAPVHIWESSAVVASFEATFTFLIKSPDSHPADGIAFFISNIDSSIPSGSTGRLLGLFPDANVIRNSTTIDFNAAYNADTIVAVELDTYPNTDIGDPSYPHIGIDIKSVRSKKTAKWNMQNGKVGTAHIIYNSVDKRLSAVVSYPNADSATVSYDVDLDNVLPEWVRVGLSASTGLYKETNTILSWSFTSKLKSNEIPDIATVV
The nature of test [9]: compounds binding Alexa647 anti-His antibody – biochemical, small-molecule microarray, 635 nm fluorescence, artefact control for SMM control protein annotation, primary screen (AID 1128).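 Also: score merges feature fluorescence with signal-to-noise for each printed compound spot.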 The settings on record: higher = more signal.
For test [10], the system named is Human papillomavirus type 1a E7 protein (residues 1-88). The experiment in a line: HPV1a E7 small-molecule binders, primary screen, biochemical, small-molecule microarray, residues 1-88, 635 nm (AID 1129). The settings on record: small-molecule microarray binding, fluorescence 635 nm; higher = more signal.
Test [11] has as its target Focal adhesion kinase 1 (Homo sapiens) (UniProt Q05397). The experiment in a line: PTK2 protein binding on printed compound slides – biochemical, small-molecule microarray, 635/667 nm fluorescence, BSA, DTT, primary screen (AID 1130).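 Also: composite of spot emission at 667 nm and signal to noise over triplicate slides.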 The settings on record: 635 nm fluorescence, higher = more signal.
The subject of test [12] is Fibrinogen (Alexa647-labelled). The experiment in a line: Alexa647-fibrinogen binding to printed small molecules – biochemical, small-molecule microarray, 635/667 nm fluorescence, artefact control for SMM control-protein annotation, profiling panel (AID 1131).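 Also: z-score merges 667 nm fluorescence with per-spot signal-to-noise over triplicate slides.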 The settings on record: fibrinogen-A647 binding fluorescence, higher = more signal.
The target in test [13] is Follistatin (Homo sapiens) (UniProt P19883). Briefly: FST protein binding to printed compounds – biochemical, small-molecule microarray, 635/667 nm fluorescence, primary screen (AID 1132). The settings on record: 635 nm fluorescence, higher = more signal.
Follistatin (Homo sapiens), sequence (P19883 whole entry, looked up): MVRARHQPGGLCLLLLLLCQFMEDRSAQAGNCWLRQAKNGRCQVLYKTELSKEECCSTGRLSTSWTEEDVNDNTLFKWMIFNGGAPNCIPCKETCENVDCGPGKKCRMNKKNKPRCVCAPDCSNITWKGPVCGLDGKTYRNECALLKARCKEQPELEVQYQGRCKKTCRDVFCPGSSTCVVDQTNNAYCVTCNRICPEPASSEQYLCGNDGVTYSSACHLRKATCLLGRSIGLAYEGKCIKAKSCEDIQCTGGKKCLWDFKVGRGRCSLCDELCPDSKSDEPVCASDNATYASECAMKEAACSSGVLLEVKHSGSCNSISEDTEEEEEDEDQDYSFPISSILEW
The target of test [14] is Fibroblast growth factor 2 (Homo sapiens) (UniProt P09038). The experiment in a line: basic fibroblast growth factor binding to printed compounds – biochemical, small-molecule microarray, 635/667 nm fluorescence, primary screen (AID 1133). The settings on record: FGF2, fluorescence 635/667, higher = more signal.
Fibroblast growth factor 2 (Homo sapiens), sequence (P09038 whole entry, looked up): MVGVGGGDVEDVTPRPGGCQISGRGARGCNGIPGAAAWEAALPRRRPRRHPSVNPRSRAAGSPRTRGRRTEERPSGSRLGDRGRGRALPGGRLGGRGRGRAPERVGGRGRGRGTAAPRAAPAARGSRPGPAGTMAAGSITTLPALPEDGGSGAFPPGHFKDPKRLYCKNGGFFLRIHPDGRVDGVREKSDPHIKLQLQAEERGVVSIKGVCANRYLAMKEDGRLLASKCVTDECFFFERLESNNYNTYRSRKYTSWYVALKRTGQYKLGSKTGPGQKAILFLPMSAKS
Test [15] in a line: JC-1 mitochondrial potential readout, lung cancer cells – cell-based, A549, JC-1 fluorescence, basal, 24 h, 100 nL, profiling panel (AID 1138).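 Also: A549 lung adenocarcinoma cells under basal conditions with no added stimulus; test concentration not given here.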 The settings on record: higher = more signal.
In another test the test system is Lefty1. The experiment in a line: Lefty1 protein binding to printed compounds – biochemical, small-molecule microarray, 635/667 nm fluorescence, primary screen (AID 1139). The settings on record: fluorescence 635/667, higher = more signal.
The test system of test [16] is wheat germ agglutinin (Triticum aestivum), Alexa647-labelled. The experiment in a line: Alexa647-WGA lectin binding to printed small molecules – biochemical, small-molecule microarray, 635/667 nm fluorescence, artefact control for SMM control-protein annotation, profiling panel (AID 1140).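 Also: score merges 667 nm feature emission with signal to noise over triplicate slides.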 The note with it: WGA-A647 binding, 635 nm fluorescence, higher = more signal.

Test [17] deals with Luciferin 4-monooxygenase (Photinus pyralis) (UniProt P08659). Briefly: inhibition of purified Photinus pyralis luciferase – biochemical, luminescence, purified enzyme, 2006 set, primary screen (AID 1141).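 Also: cell-free assay with purified firefly luciferase at 100 ng per well in PBS; test concentration not given here.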 The note with it: purified firefly luciferase, SteadyGlo luminescence, 30 min; higher = more signal, called active from +8 up or from −8 down.
Luciferin 4-monooxygenase (Photinus pyralis), sequence (P08659 whole entry, looked up): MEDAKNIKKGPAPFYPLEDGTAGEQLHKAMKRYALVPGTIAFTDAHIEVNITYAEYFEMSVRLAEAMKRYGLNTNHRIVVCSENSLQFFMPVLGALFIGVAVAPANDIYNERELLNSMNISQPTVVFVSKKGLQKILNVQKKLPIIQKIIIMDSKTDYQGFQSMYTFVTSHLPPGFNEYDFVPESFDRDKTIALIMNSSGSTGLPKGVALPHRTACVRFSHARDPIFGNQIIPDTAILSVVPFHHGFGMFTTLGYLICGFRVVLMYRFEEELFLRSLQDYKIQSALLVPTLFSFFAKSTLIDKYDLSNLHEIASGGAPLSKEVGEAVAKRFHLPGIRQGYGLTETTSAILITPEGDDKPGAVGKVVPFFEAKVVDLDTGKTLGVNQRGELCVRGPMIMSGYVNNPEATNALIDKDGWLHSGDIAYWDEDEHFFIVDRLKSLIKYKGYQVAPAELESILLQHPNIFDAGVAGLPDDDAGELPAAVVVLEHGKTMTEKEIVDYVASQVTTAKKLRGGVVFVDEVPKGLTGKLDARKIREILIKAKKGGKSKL

Albumin (Bos taurus), sequence (P02769 whole entry, looked up): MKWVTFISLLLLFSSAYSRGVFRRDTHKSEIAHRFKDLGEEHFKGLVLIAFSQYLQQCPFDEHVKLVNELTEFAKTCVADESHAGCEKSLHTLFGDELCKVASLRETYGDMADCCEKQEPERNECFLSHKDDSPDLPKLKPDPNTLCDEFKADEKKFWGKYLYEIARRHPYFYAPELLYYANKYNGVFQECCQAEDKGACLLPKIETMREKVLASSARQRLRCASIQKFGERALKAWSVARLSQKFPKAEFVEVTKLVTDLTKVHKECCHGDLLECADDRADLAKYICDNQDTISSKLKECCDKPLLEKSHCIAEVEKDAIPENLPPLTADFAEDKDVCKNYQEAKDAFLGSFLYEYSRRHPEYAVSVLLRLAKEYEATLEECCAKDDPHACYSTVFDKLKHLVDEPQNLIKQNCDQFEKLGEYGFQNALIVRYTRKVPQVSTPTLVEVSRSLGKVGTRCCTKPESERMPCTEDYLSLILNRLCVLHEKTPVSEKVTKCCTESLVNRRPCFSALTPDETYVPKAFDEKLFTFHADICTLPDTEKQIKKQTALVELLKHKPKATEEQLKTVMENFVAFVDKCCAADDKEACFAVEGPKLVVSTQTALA
Focal adhesion kinase 1 (Homo sapiens), sequence (Q05397 whole entry, looked up): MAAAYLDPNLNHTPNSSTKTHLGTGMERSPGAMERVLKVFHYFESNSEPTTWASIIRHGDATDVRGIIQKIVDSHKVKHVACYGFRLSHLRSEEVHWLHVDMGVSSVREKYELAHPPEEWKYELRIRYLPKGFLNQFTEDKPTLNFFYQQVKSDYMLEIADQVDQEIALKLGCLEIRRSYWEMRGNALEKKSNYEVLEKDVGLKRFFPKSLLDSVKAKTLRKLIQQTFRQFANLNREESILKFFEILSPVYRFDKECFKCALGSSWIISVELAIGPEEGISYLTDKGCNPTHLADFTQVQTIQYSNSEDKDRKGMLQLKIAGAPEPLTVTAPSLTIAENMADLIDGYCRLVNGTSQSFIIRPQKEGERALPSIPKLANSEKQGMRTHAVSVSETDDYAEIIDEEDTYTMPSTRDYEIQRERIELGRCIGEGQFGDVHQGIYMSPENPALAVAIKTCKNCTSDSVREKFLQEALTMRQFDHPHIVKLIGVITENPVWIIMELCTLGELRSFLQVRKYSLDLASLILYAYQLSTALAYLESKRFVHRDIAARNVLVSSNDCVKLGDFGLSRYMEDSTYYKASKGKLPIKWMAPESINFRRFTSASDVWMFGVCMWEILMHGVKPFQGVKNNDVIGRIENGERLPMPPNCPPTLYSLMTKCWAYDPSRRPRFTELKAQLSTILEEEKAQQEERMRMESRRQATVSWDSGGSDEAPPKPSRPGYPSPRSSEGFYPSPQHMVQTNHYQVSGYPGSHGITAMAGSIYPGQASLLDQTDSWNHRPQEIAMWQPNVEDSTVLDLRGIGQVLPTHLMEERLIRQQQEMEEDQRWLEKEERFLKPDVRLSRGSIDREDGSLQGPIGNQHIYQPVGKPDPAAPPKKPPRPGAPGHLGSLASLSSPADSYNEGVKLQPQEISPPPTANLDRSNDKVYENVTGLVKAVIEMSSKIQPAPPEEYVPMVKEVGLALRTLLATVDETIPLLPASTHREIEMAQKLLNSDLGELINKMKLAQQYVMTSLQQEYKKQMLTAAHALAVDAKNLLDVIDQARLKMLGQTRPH

Turning to `Cc1ccc(S[C@]2(C(=O)NCCCN(C)C)CC(=O)N(C3Cc4ccccc4C3)[C@@H]2c2ccc(CO)cc2I)cc1`, the composite z-score was 0.827 in the test with Albumin (Bos taurus); -0.0569 in test [2]; -0.18 in test [3]; 0.715 in test [4]; 0.83 in [5]; -0.312 in test [6]. Also, the composite z-score with Sam68 (KHDRBS1) is 0.125; in [7] it was -0.745; in [8], 0.441; in test [9] it was 0.0192; in test [10], 0.132; in test [11] it was -0.0489. The composite z-score in test [12] was 0.493; in [13], 0.135; in [14], -0.813; in the test with Lefty1, -0.515; in test [16], 0.0805. In test [1], the composite Z-score was 0.42 (inactive). Besides, the z-score in test [15] was -0.522; in [17], -0.222 (inactive).
`O=C1OCCC=C[C@H]2OC34C=CCN(c5ccc6ccccc6c5)C(=O)[C@H]3N(CCO)C(=O)[C@@H]4C12` (stereo not given in full): the composite z-score with Albumin (Bos taurus) is -0.594; in [2], -0.571; in test [3], -0.445; in test [4], 0.368; in test [5] it was -0.237; in test [6], -0.162. The composite z-score in the test with Sam68 (KHDRBS1) is -0.362; in [7], -0.976; in [8] it was -0.403; in [9], -0.75; in test [10] it was -0.803; in test [11] it was -0.101. In addition, the composite z-score in [12] was -0.318; in [13] it was -0.129; in test [14], -0.909; in the test with Lefty1 it was -0.472; in [16] it was -0.117. In test [1], the composite Z-score was 0.465 (inactive). The z-score in [15] is -0.522; in [17] it was -0.207 (inactive).
Regarding `CC(C)C(CO)N1C(=O)[C@@H]2C3C(=O)OCCC/C=C\[C@H]3OC23C=CCN(Cc2ccccc2)C(=O)[C@@H]13` (stereo not given in full), the composite z-score with Albumin (Bos taurus) is -1.25; in test [2] it was -0.159; in test [3], -0.11; in test [4], 0.902; in test [5] it was 0.708; in [6], 1.5. Also, the composite z-score in the test on Sam68 (KHDRBS1) was -0.173; in test [7] it was -1.11; in test [8], -1.67; in test [9] it was -1.18; in test [10] it was -0.359; in test [11], -0.0926. For the same molecule, the composite z-score is -2.51 in test [12]; -0.908 in test [13]; -0.591 in test [14]; -0.524 in the test with Lefty1; -1.2 in test [16]. In addition, the composite Z-score in [1] is -0.157 (inactive). For the same molecule, the z-score was 1.21 in test [15] and -0.59 (inactive) in test [17].
`COC(=O)[C@@]1(Cc2ccc(F)cc2)[C@H]2c3cc(C(=O)N(C)C)n(CCc4ccc(O)c(O)c4)c3C[C@H]2CN1C(=O)c1ccccc1`: the composite z-score in the test with Albumin (Bos taurus) was determined as 0.508; in test [2], 0.0807; in [3] it was 0.256; in [4], 0.863; in test [5], 3.26; in test [6], 0.541. Further, the composite z-score was 0.0409 in the test with Sam68 (KHDRBS1); -0.938 in [7]; 0.227 in [8]; -0.0012 in [9]; 1.18 in test [10]; 0.512 in [11]. Besides, the composite z-score was 0.823 in test [12]; -0.123 in test [13]; -0.72 in test [14]; -0.08 in the test with Lefty1; 0.528 in [16]. Also, in test [1], the composite Z-score is 0.964 (inactive). Besides, the z-score in test [15] is 0.987; in test [17], 0.569 (inactive).
For `NC(=O)NCC#Cc1ccc2c(c1)[C@]1(C(=O)N2)[C@H](c2ccc(OCCO)cc2)N2[C@H](c3ccccc3)[C@H](c3ccccc3)OC(=O)[C@H]2[C@@H]1C(=O)NC[C@H](O)c1ccccc1`, the composite z-score in the test with Albumin (Bos taurus) was 0.335; in test [2] it was 0.0237; in test [3], -0.147; in test [4] it was 0.428; in [5], 0.485; in test [6] it was -0.146. For the same molecule, the composite z-score in the test with Sam68 (KHDRBS1) is -0.449; in [7] it was 0.0046; in [8] it was 1.03; in test [9], -0.454; in [10], 0.542; in test [11], 0.115. Moreover, the composite z-score was 0.879 in test [12]; 1.25 in test [13]; -0.0515 in test [14]; 0.395 in the test on Lefty1; 0.259 in [16]. The composite Z-score in test [1] is 0.691 (inactive). In addition, the z-score in test [15] was -1.08; in [17] it was 0.409 (inactive).
